{
  "source": "PubChem BioAssay (NCI)",
  "note": "This is part of a sample that, as a whole, favours compounds with a hit. Of some 83,000 tested, about 20% had one in any assay.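 Cells were grown in 96-well plates and exposed to the test compound at a single concentration for 48 hours; results are reported as percent growth, with values below 10 considered active.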 Unmarked numbers belong to inactive results. Activity calls are given as the source filed them.",
  "data": [
    {"tested_on": "HL-60(TB) leukemia", "assay": "NCI-60 one-dose screen, 48 h (100 = growth as untreated, 0 = no growth, -100 = all killed)", "conditions": "10 µM unless noted", "values": [
      {"smiles": "CN(C)CCCN(Cc1ccccc1O)C(=S)Nc1ccc(Cl)cc1", "growth": "103%"},
      {"smiles": "NC(=O)C1(N2CCCCC2)CCN(CCCC(=O)c2ccc(F)cc2)CC1", "growth": "9.84% (active)"},
      {"smiles": "COc1ccc(C(=O)c2cc3c(N)c(C(=O)Nc4ccc(Cl)cc4)sc3nc2C)cc1", "growth": "62.9%"},
      {"smiles": "COc1cc(Cl)cc(-c2nn(C(=O)NS(=O)(=O)c3ccccc3)cc2-c2ccncc2)c1", "growth": "94.3%"},
      {"smiles": "Cc1ccc(-c2csc3nc(C)c(CCCl)c(=O)n23)cc1", "growth": "107%"},
      {"smiles": "Cc1ccc(Nc2cc(Cl)c([N+](=O)[O-])cc2[N+](=O)[O-])cc1", "growth": "6.39% (active)"},
      {"smiles": "CC(=O)NC(CCC(=O)c1ccccc1)C(=O)O", "note": "(stereo unspecified)", "growth": "75.9%"},
      {"smiles": "CN(CCOc1ccc(C#N)cc1)CCOc1ccc(C#N)cc1", "growth": "42.4%"},
      {"smiles": "COc1cnc2c(c1)C(=O)c1c-2n(CCCN2CCC(O)CC2)c(=O)c2cc(Cl)ccc12", "growth": "-35.9% (active)"},
      {"smiles": "CCOC(=O)CO", "growth": "83.5%"},
      {"smiles": "O=C(CNc1ccc(Cl)cc1)Nc1ccc(-c2nc3ccccc3s2)cc1", "growth": "71%"},
      {"smiles": "CCOC(=O)C(=Cc1ccc(C#N)cc1)C(=O)OCC", "growth": "-33.2% (active)"},
      {"smiles": "COc1cc2c(Nc3ccc(NC(=O)Nc4ccc(Cl)c(C(F)(F)F)c4)c(Cl)c3)ncnc2cc1OCCCN1CCN(C)CC1", "growth": "-56.4% (active)"},
      {"smiles": "COc1cc(Nc2ccnc(N3CCN(c4ccnc5cc(Cl)ccc45)CC3)n2)cc(OC)c1", "growth": "-23.7% (active)"},
      {"smiles": "COc1ccccc1/C=C\\C(=O)c1ccccc1", "growth": "48.3%"},
      {"smiles": "O=C(Nc1cccc(-n2cc(-c3ccncc3)c(-c3ccc(O)c(Cl)c3)n2)c1)c1ccc(N2CCOCC2)c(C(F)(F)F)c1", "growth": "-10.6% (active)"}
    ]}
  ]
}
